Assay outcomes from PubChem.
Sampled rows, rich in hits. Any-hit rate of the full collection: about 8%.
FBPA coupling cs = coupling enzyme interference in Giardia aldolase counter-screen; coupling enzyme system counterscreen, AmpLite Red fluorescence; activity change, negative = inhibition, % at 58.2 µM, hits read low; 290,000 compounds, 0.67% hits; in the data active = activity change below about -30%
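First, compound is pin-transferred into glyceraldehyde-3-phosphate coupling-enzyme reagent at 57.5 uM final and held 10 min at RT. Next, substrate, coupling system and AmpLite Red are added. After 20 min RT, fluorescence (525/598 nm) is read.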
ELG1 repair inh = ELG1-dependent DNA repair inhibition; HEK293T ELG1-luciferase reporter, luminescence, 16 h; DNA damage induced by 5-fluorouridine; AID 504467; Potency, µM (top dose mostly 46.1 µM), usual class: inhibitors; 330,000 compounds, 2.3% hits; also: nearly all actives have a fitted effect of over 55% in size
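Quantitative HTS, concentration-response format. 2,000 cells/well co-treated with 5-fluorouridine and compound, 16 hr in 5% CO2 at 37 °C; ONE-Glo luminescence read after 30 min.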
RORgamma inh = blocks mouse ROR gamma transcriptional activity; Drosophila S2 Gal4-RORgamma UAS-luciferase reporter, 20 h; 310,000 compounds, 5.4% hits; Potency, µM (highest dose often 53.6 µM), actives largely listed as inhibitors; P51450; also: nearly all actives have a fitted effect of over 60% in size
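A Gal4/UAS one-hybrid system in insect cells: metallothionein-promoter Gal4–ROR gamma fusion plus Photinus luciferase reporter. Copper sulfate 700 uM final, 20 hr ambient incubation, luminescent detection after 10 min with reagent.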
TSHR antagonist = human thyrotropin receptor antagonism | activity change, negative = inhibition, % at 11.5 µM | 330,000 compounds, 0.2% hits | TSHR-expressing cells, TSH-stimulated cAMP HTRF, 2 h; stronger effect = lower value;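 active = activity change below a set negative limit, meaning inhibition stronger than a set level, cut at about -70% in these data; inconclusive = activity change between two set negative limits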
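TSHR-expressing cells were treated with compounds, then stimulated with TSH at EC80 (4nM final) for 2 hours at 37 deg C. Cellular cAMP was measured by HTRF competition between lysate cAMP and cAMP-d2 for a cryptate-labelled anti-cAMP antibody.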
Gal4-VP16 FLuc = inhibits Gal4-VP16 luciferase reporter, ROR gamma counter-screen. Drosophila S2 Gal4-VP16 UAS-luciferase, luminescence, 20 h. Potency, µM (top dose mostly 53.6 µM), hits mostly inhibitors. 310,000 compounds, 3.5% hits. AID 2546;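 also: Gal4-VP16 expression switched on by copper sulfate through the metallothionein promoter; nearly all actives have a fitted effect of over 50% in size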
Numbers stand for hits; - = inactive; ? = inconclusive; . = not tested or not shown; [ ] = dose if it differs, or a comment. Unless noted, calls follow the shape of the dose curve; as a rule, active = well fitted curve in the direction sought with a large enough effect; inconclusive = small, poorly fitted or top-dose-only effect, or another doubt; inactive = no such curve, though single readings can be large; an effect the other way counts as inactive or inconclusive.

SMILES	FBPA coupling cs	ELG1 repair inh	RORgamma inh	TSHR antagonist	Gal4-VP16 FLuc
Cc1ccc(C(=O)CN2C(=O)c3ccccc3S2(=O)=O)cc1	-	?	2.2µM	-	?
Cc1ncc([N+](=O)[O-])n1CC(=O)Nc1ccc(F)c(Cl)c1	-	-	-	-	-
CC(C)Oc1ccccc1/C=N/NC(=O)C1CCCC1	-	-	-	-	-
CC1CCCN(C(=O)c2cn(-c3ccccc3)nc2-c2cccnc2)C1 (stereo not drawn)	.	-	.	-	.
Cc1cccc(NC(=O)CNC(=O)Cc2ccc3c(c2)OCCO3)c1C	.	-	.	-	.
O=C(Nc1ccccn1)c1csc2c1CCCC2	-	?	-	-	?
O=C(NCc1ccccc1)c1ccc(Cl)cc1	-	-	-	-	-
CCC(=O)c1ccc(OCC(O)Cn2c(C)nc3ccccc32)cc1 (stereo not drawn)	-	?	?	-	7.94µM
O=S(=O)(/N=C(/Nc1ccccn1)c1ccccc1)c1ccc(F)cc1	-	?	-	-	-
O=c1[nH]c2cc3c(cc2cc1CN(Cc1nnnn1CC1CCCO1)C1CCCCC1)OCO3 (stereo not drawn)	-	?	-	-	-
CC(C)CCNC(=O)CN(C(=O)CCC(=O)Nc1nccs1)c1ccc2c(c1)OCCO2	-	?	-	-	-
Cc1ccccc1C(=O)Nc1nnc(SCC(=O)NCc2ccco2)s1	.	?	-	-	?
Oc1oc(-c2ccccc2)nc1/C=N/c1nccs1	-	?	16µM	-	?
Cc1cccc(C)c1NC(=O)CN(C)C(C)C(=O)Nc1ccccc1-c1ccccc1 (stereo not drawn)	-	-	-	-	-
COc1ccc(Cl)cc1NC(=S)NCCO	-	-	-	-	-
Cc1ccc(C(=O)NC(=S)NNC(=O)c2ccc([N+](=O)[O-])cc2)cc1	-	-	?	-	11µM
Cc1c(Cl)cn2c(=O)cc(CN(C)Cc3nc4ccccc4c(=O)[nH]3)nc2c1Cl	-	-	17.8µM	-	-
CS(=O)(=O)N1CCC2(CCN(Cc3ccc(C#N)cc3)CC2)CC1	-	.	-	.	-
CCC(=O)N1CCN(c2ccc(NC(=S)NC(=O)COc3ccccc3)cc2)CC1	-	-	?	-	13µM
O=C1CC(O)(C(F)F)Oc2ccc3ccccc3c21 (stereo not drawn)	-	16µM	-	-	-
CC(=O)Nc1nonc1NC(=O)CSc1nc2ccccc2o1	-	-	0.79µM	-	4µM
C[C@]12CCC(=O)C=C1[C@@H]1C[C@H]1[C@H]1[C@@H]3[C@@H]4C[C@H]4[C@@]4(CCC(=O)O4)[C@@]3(C)CC[C@@H]12	.	.	-[10 µM]	.	-
COc1ccc(NC(=S)N(CCCN2CCOCC2)C(C)c2cc3ccccc3o2)cc1 (stereo not drawn)	-	-	10µM	-	-
Oc1ccccc1Cc1c(O)ccc2ccccc12	.	-	.	-	.
COc1ccc(NC2=NC(=S)N(c3cccc(C)c3)C23CCCCC3)cc1	-	?	2µM	-	?
SMILES	FBPA coupling cs	ELG1 repair inh	RORgamma inh	TSHR antagonist	Gal4-VP16 FLuc
COc1cc(CCC(=O)N2CCN(c3cccc(C)c3C)CC2)cc(OC)c1OC	-	18µM	-	-	-
O=C(O)COc1ccccc1/C=N/NC(=O)c1ccc2c(c1)OCCO2	.	-	?	-	?
CCOc1ccc(N=Nc2cc(C(C)C)ccc2O)cc1	-	-	-	-	-
COc1ccc(N2CCN(C(=O)C3CCC(Cn4c(=S)[nH]c5ccccc5c4=O)CC3)CC2)cc1 (stereo not drawn)	-	?	3.5µM	-	7.1µM
Cc1cc(C)c2nc(NNC(=O)c3ccc(S(=O)(=O)N4CCCCC4)cc3)sc2c1	-	-	3.2µM	-	8.9µM
Cc1cc(/C=C2\Sc3ccccc3N2C)cc(C)[n+]1CC1CCCO1 (stereo not drawn)	-	?	2.82µM	-	2µM
O=[N+]([O-])c1ccc(NNS(=O)(=O)c2cc(Cl)ccc2Cl)nc1	.	-	12.6µM	-	?
C/C1=C\[C@@H](O)C(C(C)C)C(OC(=O)c2ccc(O)cc2)C/C(C)=C/CC1 (stereo partly drawn)	-	.	-	.	?
COc1cc2c(cc1OC)C(COc1ccccc1OC)N(C(C)=O)CC2 (stereo not drawn)	-	-	-	-	-
COc1cc2nc(/C=C/c3cc(OC)c(OC)c(OC)c3)sc2cc1SC	-	12µM	-	-	-
